Only some compounds are listed: those with a hit (about 8% of all), similar ones and a draw of the others.
ELG1 DNA repair: ELG1-dependent DNA repair inhibition; HEK293T ELG1-luciferase reporter, luminescence, 16 h; DNA damage induced by 5-fluorouridine; Potency, µM (highest dose often 46.1 µM), actives largely listed as inhibitors; hit rate 2.3% among 330,000; also: nearly all actives have a fitted effect of over 55% in size
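Luminescence from the luciferase reporter, measured 30 min after ONE-Glo reagent at room temperature, was the read-out. Beforehand, 2,000 cells per well were exposed for 16 hr at 37 °C to 5-fluorouridine together with compound or vehicle.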
Coupling enz: coupling enzyme interference in Giardia aldolase counter-screen; hit rate 0.67% among 290,000; coupling enzyme system counterscreen, AmpLite Red fluorescence; activity change, negative = inhibition, % at 58.2 µM, hits read low; AID 2472; in the data active = activity change below about -30%
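First, compound is pin-transferred into glyceraldehyde-3-phosphate coupling-enzyme reagent at 57.5 uM final and held 10 min at RT. Next, substrate, coupling system and AmpLite Red are added. After 20 min RT, fluorescence (525/598 nm) is read.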
Gal4-VP16 FLuc: inhibits Gal4-VP16 luciferase reporter, ROR gamma counter-screen; Drosophila S2 Gal4-VP16 UAS-luciferase, luminescence, 20 h; Potency, µM (titrated, usually from 53.6 µM), actives largely listed as inhibitors; hit rate 3.5% among 310,000; AID 2546;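 also: Gal4-VP16 expression switched on by copper sulfate through the metallothionein promoter; nearly all actives have a fitted effect of over 50% in size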
TSHR antag: antagonists of human thyroid stimulating hormone receptor | hit rate 0.2% among 330,000 | TSHR-expressing cells, TSH-stimulated cAMP HTRF, 2 h; active compounds read low | activity change, negative = inhibition, % at 11.5 µM;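 active = activity change below a set negative limit, meaning inhibition stronger than a set level, cut at about -70% in these data; inconclusive = activity change between two set negative limits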
Target sequence (P16473 whole entry, looked up): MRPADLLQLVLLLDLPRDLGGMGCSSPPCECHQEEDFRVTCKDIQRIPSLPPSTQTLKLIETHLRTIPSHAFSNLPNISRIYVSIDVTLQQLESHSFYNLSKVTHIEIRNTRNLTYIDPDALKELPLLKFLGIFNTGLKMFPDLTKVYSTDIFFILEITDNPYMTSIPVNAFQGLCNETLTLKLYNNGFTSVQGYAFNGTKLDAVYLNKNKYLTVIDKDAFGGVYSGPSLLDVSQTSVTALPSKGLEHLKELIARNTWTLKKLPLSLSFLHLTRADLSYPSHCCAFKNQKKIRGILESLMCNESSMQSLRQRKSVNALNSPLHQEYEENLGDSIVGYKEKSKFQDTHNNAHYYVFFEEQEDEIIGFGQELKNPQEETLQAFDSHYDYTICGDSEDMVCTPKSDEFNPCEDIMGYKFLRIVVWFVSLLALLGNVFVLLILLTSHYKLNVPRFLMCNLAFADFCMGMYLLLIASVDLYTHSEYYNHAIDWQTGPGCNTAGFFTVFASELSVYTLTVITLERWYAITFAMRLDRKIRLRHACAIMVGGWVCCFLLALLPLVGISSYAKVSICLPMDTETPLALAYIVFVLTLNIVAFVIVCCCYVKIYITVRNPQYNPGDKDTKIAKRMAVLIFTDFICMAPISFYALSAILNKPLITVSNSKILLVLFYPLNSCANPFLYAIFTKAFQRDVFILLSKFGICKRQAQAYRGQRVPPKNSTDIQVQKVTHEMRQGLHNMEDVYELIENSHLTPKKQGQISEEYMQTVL
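Read-out is FRET at 665 nm (cryptate excitation 337 nm) from a cryptate-tagged anti-cAMP antibody, competed by cell cAMP against cAMP-d2. Compounds are tested on freshly harvested TSHR cells challenged with 4nM TSH (EC80) for 2 hours at 37 deg C.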
RORgamma inh: ROR gamma (mouse) transcription inhibition; P51450; Drosophila S2 Gal4-RORgamma UAS-luciferase reporter, 20 h; Potency, µM (titrated, usually from 53.6 µM), most hits filed as inhibitors; hit rate 5.4% among 310,000; also: nearly all actives have a fitted effect of over 60% in size
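ROR gamma transcriptional activity was tracked as Gal4-UAS luciferase output in stably transfected Drosophila Schneider cells, with compound added 1 hr before 700 uM copper sulfate induction and a 20 hr ambient-temperature incubation.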
Hits are given with their value; 0 = inactive; ? = inconclusive; - = no result shown; [ ] = another dose, or the depositor's remark. Unless noted, calls follow the shape of the dose curve; as a rule, active = well fitted curve in the direction sought with a large enough effect; inconclusive = small, poorly fitted or top-dose-only effect, or another doubt; inactive = no such curve, though single readings can be large; an effect the other way counts as inactive or inconclusive.

SMILES	ELG1 DNA repair	Coupling enz	Gal4-VP16 FLuc	TSHR antag	RORgamma inh
COc1cc(OC)c(OC)cc1/C=C/c1cc(C(=O)O)c2ccccc2n1	0	0	0	0	0
O=C(N/N=C\c1cccs1)c1sccc1-n1cccc1	0	0	?	0	1.26µM
O=C(NC(=S)Nc1ccc(Br)c(Cl)c1)C1CC1	0	-	7.9µM	0	4.5µM
Cc1cccc(NC(=S)NCC(c2ccccc2)N(C)C)c1 (stereo unspecified)	0	0	10µM	0	3.2µM
Oc1ccc(/C=N\Nc2nncc(-c3ccccc3)n2)cc1	0	0	?	0	0
COCCN1CCn2c(nc3cc(NC(=O)NC4CCCCC4)ccc32)C1	?	-30.7	0	0	0
N#Cc1ccccc1NC(=O)CSc1nnc(-c2ccc(F)cc2)n1-c1ccccc1	0	0	0	0	0
COCCN(CC(=O)Nc1cccc(S(=O)(=O)N2CCCC2)c1)Cc1nc2ccccc2c(=O)[nH]1	0	-	-	0	-
CC(C)(CNC(=O)c1ccc(S(=O)(=O)Nc2cccc(C(F)(F)F)c2)cc1)N1CCOCC1	0	-	-	0	-
COc1ccccc1OCC(=O)Nc1ccncc1	0	0	0	0	0
CNC1CCC(c2ccc(Cl)c(Cl)c2)c2ccccc21 (stereo unspecified)	-	0	-	-	-
CC[C@@]1(O)C[C@H](O[C@H]2C[C@@H](N(C)C)[C@@H](O[C@H]3C[C@@H](O)[C@@H](O[C@H]4CCC(=O)[C@@H](C)O4)[C@@H](C)O3)[C@@H](C)O2)c2c(cc3c(c2O)C(=O)c2c(O)cccc2C3=O)[C@H]1C(=O)OC	-	-	0.562µM	-	0.316µM
COC(=O)c1ccc(C(NC(=O)OCc2ccccc2)/C(C)=C/[C@@H](C)C(=O)NCc2cc(F)cc(F)c2)cc1 (stereo partly specified)	-	0	0	-	0
O=C1CSC(=S)N1/N=C/c1c(F)cccc1F	0	0	0	0	0
O=C(OCC(=O)N1CCN(C(=O)c2ccco2)CC1)c1cc(-c2ccc(F)cc2)nc2ccccc12	23.1µM	0	0	0	0
COc1ccc(C(=O)NC(=S)NCc2ccccc2)cc1OC	?	0	?	0	3.16µM
O=C(NCC1CCN(c2ccc(S(=O)(=O)N3CCOCC3)cc2)CC1)c1ccc(Cl)cc1	21µM	0	?	0	0
Cc1cc(C)cc(OCC(=O)Nc2cccc(-c3nc4ncccc4o3)c2)c1	12µM	0	0	0	0
CCC(=O)c1cc2c(C)cc(=O)oc2c(C)c1OC(=O)C(C)C	0	0	0	0	0
COc1ccc(C2N=C(c3ccccc3)C(C)(C)N2O)cc1OC (stereo unspecified)	0	0	0	0	10µM
COc1cc(OC)c(C2=NOC(C(=O)Nc3cc(C)nn3-c3ccccc3)C2)cc1Cl (stereo unspecified)	0	0	0	0	0
COc1cccc(-c2cc(C(=O)N/N=C/c3ccco3)c3ccccc3n2)c1	0	0	7.08µM	0	3.16µM
CC(C)N(Cc1ccccc1)C(=S)NC1CCCCC1	0	0	?	0	13µM
Cc1nc2cnc(N3CCOCC3)nc2n(Cc2cccs2)c1=O	-	0	0	-	0
CC(C)(C)c1cc(Cc2ccccc2)[nH]n1	0	0	0	0	18µM
SMILES	ELG1 DNA repair	Coupling enz	Gal4-VP16 FLuc	TSHR antag	RORgamma inh
Cc1cccc2sc(NNC(=O)c3ccc(S(=O)(=O)N4CCCC(C)C4)cc3)nc12 (stereo unspecified)	?	0	3.2µM	0	3.5µM
CCSC1=NSC2=NC(=O)/C(=C\c3coc4ccccc4c3=O)C(=N)N12	0	0	0	-91	0
COc1cc(CNn2cn[nH]c2=S)cc(Cl)c1OCc1ccc(F)cc1	0	0	4µM	0	7.1µM
CCCOC(=O)Nc1ccc(N2CCCCC2)cc1	-	0	?	-	11µM
CC1(C)Cc2ccccc2-c2n[nH]c(=S)n21	0	0	0.891µM	0	2.82µM
COC(CN(C(=O)CCl)C(C(=O)NC1CCCCC1)c1ccc(Cl)cc1)OC (stereo unspecified)	0	0	0	0	0
Cc1ccc(NC(=O)c2ccc3c(c2)OCCO3)cc1C	?	0	?	0	5.01µM
Cc1cc(NC(=O)COC(=O)c2ccc([N+](=O)[O-])cc2Cl)no1	0	-	-	0	-
CCOC(=O)Cn1nnnc1CN(Cc1ccc(OC)cc1)Cc1cc2cc(C)ccc2[nH]c1=O	18µM	0	0	0	?
CC(=O)n1cc(C(C[N+](=O)[O-])SCCN)c2ccccc21 (stereo unspecified)	?	0	?	0	12.6µM
CCOC(=O)C1C(C(=O)OC)=C(c2ccc(OC)cc2)c2ccccc2N1S(=O)(=O)C(F)(F)F (stereo unspecified)	11.6µM	0	0	0	0
COc1ccc2c(c1)[nH]c(=O)c1sc3ccccc3c12	0	0	?	0	0
CCC1(c2ccc(OC)cc2)NC(=O)N(C)C1=O (stereo unspecified)	-	0	0	-	0
COc1ccc(N2C(=O)CC(Sc3nc(C)cc(C)c3C#N)C2=O)cc1 (stereo unspecified)	?	0	?	0	?
CC1(C)NC(=O)N(CCCC(=O)Nc2ccc(C(F)(F)F)cc2)C1=O	0	-	-	0	-
O=C(Nc1c(F)cc(F)cc1Br)c1ccco1	0	0	0	0	?
Cc1nn(Cc2ccc(C(=O)NN)o2)c(C)c1Cl	?	0	0	0	0
CCCC(C)C(=O)Nc1nc(C)c(-c2csc(Nc3ccccc3OC)n2)s1 (stereo unspecified)	?	0	?	0	0
Cc1cc(/C=N/n2cnnc2)c(C)n1-c1ccc(OCc2ccc(Cl)cc2)cc1	?	0	?	0	2.8µM
N#CCCS(=O)(=O)c1nnnn1-c1ccccc1	0	0	4.47µM	0	2.82µM
O=C(Nc1nnc(-c2cccs2)o1)c1ccc(S(=O)(=O)N2CCOCC2)cc1	21µM	0	1.6µM	0	0.71µM
Cc1cccc(N/C=C/C(=O)c2cccs2)c1C	?	0	?	0	10µM
COC(=O)NC(c1ccccc1)[C@@]1(C(=O)OC)CCCC1=O (stereo partly specified)	-	0	0[10 µM]	-	0[10 µM]
CC(=O)c1ccc(Oc2ncnc3sccc23)cc1	?	0	0	0	0
CCCCCC(=O)NNC(=S)NC(=O)c1ccc([N+](=O)[O-])cc1	?	0	6.3µM	0	2.8µM
Cc1ccccc1C(=O)Nc1ccccc1C(=O)N/N=C\c1ccco1	0	0	?	0	10µM
Cc1cccc(-c2ccc(-c3cc(=O)oc4cc(C)cc(C)c34)cc2)c1	-	0	0	-	0
CCCCNC(=S)N1CCN(c2ccccc2Cl)CC1	0	0	0	0	11.2µM

Bioassay records as filed in PubChem.
